Chronic BCR inh: qHTS Assay to Find Inhibitors of Chronic Active B-Cell Receptor Signaling; ABC-DLBCL IkBa-CBG/CBR reporter, luminescence ratio, 4 h; Potency, µM (top dose mostly 46.1 µM), without a hit: top-dose activity change, negative = inhibition, hits mostly inhibitors; 0.05% of 340,000 active; AID 493014, 2011; active = well fitted inhibition curve with a large enough effect in the signal ratio, with a control signal flat, not every such curve was filed as active; inconclusive = small, poorly fitted or top-dose-only effect, or effect the other way, or a change in a side signal; the % refers to the signal ratio;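 also: plate controls were basal doxycycline-induced cells for no effect and cells given 10 µM MG132 for full effect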
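Compounds up to 46 uM were incubated four hours with TMD8 cells whose green CBG68 luciferase is fused to IkappaBalpha; red CBR luminescence normalised the signal, and concentration-effect curves were fitted to fusion, red and ratio data.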
uPA surface inh: qHTS for Inhibitors of Cell Surface uPA Generation. AID 540303, 2011. Potency, µM (titrated, usually from 38.3 µM), inactives show at the top dose activity change, negative = inhibition, most hits filed as inhibitors. cell surface uPA generation assay, qHTS. 0.31% of 330,000 active; active = well fitted inhibition curve with a large enough effect; inconclusive = small, poorly fitted or top-dose-only effect; inactive = no such curve, though single readings can be large or run the other way; tested in mouse RAW 264.7 cells; also: nearly all actives have a fitted effect of over 55% in size
KAT2A inh: qHTS Assay for Inhibitors of GCN5L2 | Histone acetyltransferase KAT2A (Homo sapiens), Q92830 | GCN5L2 HAT assay, ThioGlo1 CoA-SH fluorescence | Potency, µM (highest dose often 58.9 µM), for the others: top-dose activity change, negative = inhibition, usual class: inhibitors | 0.21% of 390,000 active
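GCN5L2 (20 nM) in 50mM HEPES pH 7.5, 0.1mM EDTA, 0.01% Tween-20 preincubated 15 min with compounds at room temperature. Reaction started with H3(1-25) 75uM, acetyl-CoA 70uM, ThioGlo1 50uM; CoA-thiol fluorescence (Ex340/Em540) read at 0 and 20 min.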
USP2a block: qHTS Assay for Inhibitors of Ubiquitin-specific Protease USP2a Using CHOP2 as the Reporter. Ubiquitin carboxyl-terminal hydrolase 2 (Homo sapiens), O75604. USP2 core, Ub-CHOP2 coupled fluorogenic reporter, 485/531. Potency, µM (series often up to 38.3 µM), inactives show at the top dose activity change, negative = inhibition, most hits filed as inhibitors. 0.01% of 330,000 active. AID 463254, 2010;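 also: plate controls were DMSO wells for no effect and full inhibition by NEM control for full effect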
Target sequence (O75604 whole entry, looked up): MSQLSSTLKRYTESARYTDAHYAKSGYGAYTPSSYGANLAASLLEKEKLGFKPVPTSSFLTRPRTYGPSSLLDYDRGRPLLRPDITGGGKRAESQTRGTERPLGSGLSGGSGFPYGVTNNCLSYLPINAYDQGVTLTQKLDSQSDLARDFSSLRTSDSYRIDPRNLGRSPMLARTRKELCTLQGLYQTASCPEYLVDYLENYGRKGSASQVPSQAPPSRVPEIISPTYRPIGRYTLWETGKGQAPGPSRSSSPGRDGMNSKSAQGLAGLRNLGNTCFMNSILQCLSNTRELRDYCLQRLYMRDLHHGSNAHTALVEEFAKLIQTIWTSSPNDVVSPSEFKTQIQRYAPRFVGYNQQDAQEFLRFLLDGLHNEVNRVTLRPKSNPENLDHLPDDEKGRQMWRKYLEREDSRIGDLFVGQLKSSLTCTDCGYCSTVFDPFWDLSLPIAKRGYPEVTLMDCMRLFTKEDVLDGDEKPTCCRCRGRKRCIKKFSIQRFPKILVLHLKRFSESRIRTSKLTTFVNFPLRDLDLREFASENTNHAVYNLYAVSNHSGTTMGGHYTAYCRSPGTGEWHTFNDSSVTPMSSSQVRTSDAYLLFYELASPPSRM
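USP2 core (10nM final) preincubated 30min RT with compound in 20mM Tris-HCl pH 8.0, 2mM CaCl2, 2mM beta-mercaptoethanol, 0.05% CHAPS; 25nM Ub-CHOP2 plus 25nM reporter substrate added, fluorescence (Ex485/Em531) read after 60min.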
Eya2 inh: qHTS Assay for Inhibitors of the Phosphatase Activity of Eya2; Protein phosphatase EYA2 (Homo sapiens), O00167; recombinant Eya2, OMFP fluorescence dephosphorylation (OMFP is methylfluorescein phosphate); Potency, µM (series often up to 76.9 µM), for the others: at the top dose activity, negative = inhibition, hits mostly inhibitors; 0.006% of 330,000 active; AID 488837, 2010
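Eya2 (0.2 uM) preincubated 10 min at ambient with compound, then OMFP substrate added at 50 uM; 10 min reaction in 50 mM HEPES pH 7.5, 50 mM NaCl, 5 uM MgCl2, 0.05% BSA, 1 mM DTT. Fluorescence read at Ex 485/Em 525 nm.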
RGS4 inhibitor: Inhibitors of Regulator of G Protein Signaling (RGS) 4: qHTS; AID 504845, 2011; 0.039% of 390,000 active; Transcreener GDP fluorescence polarization, RGS4-accelerated GTP hydrolysis; Potency, µM (doses to about 114 µM), for the others: at the highest dose activity change, negative = inhibition, usual class: inhibitors; also: nearly all actives have a fitted effect of over 75% in size
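MLSMR compounds (23 nl, pin-transferred) preincubated 10 min at room temperature with a 500nM (2x) first reagent, then RGS4 at 900nM (2x) plus Transcreener GDP mix added; fluorescence polarization (620/688 nm) read before and after 90 min at 30 °C.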
The depositor's hits bear a star; ? = inconclusive; · = no result given; ! = not active in a repeat; [ ] = dose if it differs, or a comment. A selection: hits, their analogues and other compounds. The true share with any hit is near 0.52%. Unless noted, calls follow the shape of the dose curve; as a rule, active = well fitted curve in the direction sought with a large enough effect; inconclusive = small, poorly fitted or top-dose-only effect, or another doubt; inactive = no such curve, though single readings can be large; an effect the other way counts as inactive or inconclusive. Unless noted, % is scaled to controls: 0 for no effect and ±100 for the full control effect; potency is read from the fitted curve at half-maximal effect.

SMILES	Chronic BCR inh	uPA surface inh	KAT2A inh	USP2a block	Eya2 inh	RGS4 inhibitor
CC(=Nc1ccccc1N)c1c(C)cc(=O)n(O)c1O	·	·	-26.3%	·	·	·
NC(=O)C1O[C@@H](O)[C@H](O)[C@@H](O)[C@H]1O (some centres undefined)	·	·	9.3%	·	·	·
CC(C)C[C@H](NC(=O)c1ccc(NCc2cnc[nH]2)cc1-c1cccc2ccccc12)C(=O)O	·	·	-12.6%	·	·	·
CC(C)CC(=O)/C(=C/c1ccc(N(C)C)cc1)n1cncn1	0.4%	-3.6%	-3.6%	0.4%	-7.1%	-7.5%
CCc1n[nH]c(=S)n1/N=C/c1ccc(N(CC)CC)cc1	11.2µM*	4.7%	-16.1%	2.1%	1.3%	?
CC1CCCN(c2ncnc3c2nc2n3CCCCC2)C1 (centres undefined)	·	·	-7.5%	·	·	-15.7%
Cc1ccc(-c2cc(C(=O)N/N=C/c3cccnc3)c3ccccc3n2)cc1C	·	10µM*	·	·	·	-26.1%
COc1cc2ccc(=O)oc2cc1OCC(O)C(C)(C)O (centres undefined)	0.2%	-12.0%	-29.7%	-1.2%	19.0%	15.2%
CCn1c([N+](=O)[O-])nc2c1c(=O)[nH]c(=O)n2C	?	10µM*	-12.4%	-0.6%	-1.6%	-73.9%[56.9 µM]
COc1ccccc1/C=C/C(=O)Nc1ccc2c(c1)OCCO2	?	3.98µM*	-9.4%	1.1%	-0.5%	-7.8%
O=C1N=C(N2CCOCC2)S/C1=C/c1ccc(-c2ccc(F)cc2)o1	?	-5.3%	22.4µM*	-2.1%	0.8%	-29.6%
C[C@H]1c2cccc(O)c2C(O)=C2C(=O)[C@]3(O)C(O)=C(C(N)=O)C(=O)[C@@H](N(C)C)C3[C@@H](O)C21 (some centres undefined)	2.3%	-18.0%	-5.5%	2.2%	-19.6%	-13.5%
Cc1noc(C)c1COc1ccc(C(=O)NNC(=O)c2ccccc2)cc1	?	-12.9%	-3.7%	2.8%	12.5%	4.1%
Cc1onc(-c2ccccc2Cl)c1C(=O)O/N=C(\N)c1ccc([N+](=O)[O-])o1	17.0%	4.47µM*	0.4%	-6.5%	-27.5%	8.7%
O=C(O)c1cc(-c2ccco2)nn1-c1ccc(Cl)cc1	-0.5%	0.2%	20µM*	-19.1%	-2.0%	?
Cc1cc(C)c(S(=O)(=O)/N=C2/C=C(Sc3ncn[nH]3)C(=O)c3ccccc32)cc1C	?	-7.6%	11.2µM*	-0.1%	-6.6%	-121.2%
COc1ccc2c(c1OC)C(=O)N1C2SC(C)(C)[C@H]1C(=O)NCCCOC(C)C (some centres undefined)	2.1%	-1.0%	-2.5%	6.8%	4.2%	7.9%
CC(=O)[C@H](CC(C)C)NC(=O)[C@@H](CC(C)C)NC(=O)[C@H](CC(C)C)NC(=O)OCc1ccccc1	·	·	-11.3%	·	·	8.44µM*
COc1ccc(CN(C)C(=O)CCl)cc1	?	?	-8.8%	1.5%	3.0%	4.6%
S=c1nc(-c2cccc(Cl)c2)[nH][nH]1	-4.7%	0.7%	-17.3%	0.6%	-8.4%	-52.7%
CCc1ccc(NC(=O)C(C)OC(=O)/C=C/c2ccc(O)c(OC)c2)cc1 (centres undefined)	20.6µM*	-7.6%	-1.0%	-0.7%	3.5%	-9.1%
Cc1ccc(S(=O)(=O)N(CCc2ccccc2)CC(=O)Nc2cc(C)ccc2C)cc1	?	·	-6.0%	·	·	14.2%
Cc1ccnc(NC(=O)c2ccccc2NC(=O)c2ccc(Cl)cc2Cl)c1	-2.6%	2.82µM*	-9.1%	-0.6%	1.4%	-30.0%
O=c1[nH]c(CN2CCN(c3ccccc3O)CC2)nc2scc(-c3ccccc3Cl)c12	?	3.4%	-4.3%	-1.1%	-1.7%	10.0%[56.9 µM]
Cc1cc(C2=NNC(=NC3CC3)SC2)c(C)n1-c1ccccc1F	-0.9%	1.58µM*	-9.2%	0.7%	4.2%	-21.9%[11.4 µM]
SMILES	Chronic BCR inh	uPA surface inh	KAT2A inh	USP2a block	Eya2 inh	RGS4 inhibitor
Cn1nnnc1Sc1ncnc2scc(-c3ccccc3Cl)c12	?	10µM*	-1.0%	1.8%	-12.7%	-0.5%
O=C1Nc2cc(C(=O)N3CCN(c4ccccc4F)CC3)ccc2NC1CSCc1ccccc1F (centres undefined)	1.4%	·	?	0.6%	6.8%	·
Cc1nc(-c2cccc(F)c2)sc1CCNC(=O)C(=O)Nc1ccc2c(c1)OCO2	·	·	-23.0%	·	·	9.4%
Cc1ccc(S(=O)(=O)N(CC(=O)Nc2cccnc2)c2cccc([N+](=O)[O-])c2)cc1	-0.2%	11.2µM*	-23.0%	2.5%	2.0%	-21.2%
CNCCN(C)c1nc(-c2cccs2)nc2ccccc12	·	·	·	·	·	18.1%
CCOC(=O)c1ccccc1NC(=O)COC(=O)CC(C)(C)CC1=NS(=O)(=O)c2ccccc2N1	?	·	-7.6%	·	·	-13.0%
FC(F)(F)c1cccc(N2CCN(c3ncnc4c3nc3n4CCCC3)CC2)c1	·	·	-6.3%	·	·	-3.7%
COc1ccc(NC(=O)c2cc3ccccn3n2)cc1	?	4.47µM*	-12.1%	3.3%	17.9%	3.5%
CCOC(=O)c1c(NC(=O)c2cc(-c3ccc(OC)cc3)on2)sc(C)c1C	·	·	-13.8%	·	·	?
S=c1nc(-c2cc(Cl)ccc2Cl)[nH][nH]1	?	4.2%	3.55µM*	4.6%	-3.6%	?
C/C(=N/NC(N)=S)c1ccc(Br)s1	20µM*	-5.8%	0.3%	-1.8%	2.1%	?
Cc1cccc(-n2nc([N+](=O)[O-])c(=NC3CCN(Cc4ccccc4)CC3)n2O)c1	16.6%	2.82µM*	-5.5%	0.3%	-5.9%	-5.0%
C[S+](C)CC[C@H](N)C(=O)O	·	·	-0.6%	·	·	·
C=CC[n+]1c(-c2ccc(OC)cc2)csc1NNC(=O)Nc1ccccc1	6.3%	-0.9%	-2.0%	0.8%	-4.5%	-38.7%
Cc1cn2c(=O)cc(COC(=O)COc3ccc(F)cc3)nc2s1	·	·	-0.6%	·	·	-27.6%
O=C(Nc1ccc(OC(F)(F)F)cc1)c1cc2ccccn2n1	·	·	22.6%	·	·	3.9%
O=C(c1ccc(N2C(=O)C3C4CC(C(Br)C4Br)C3C2=O)cc1)N1CCCCC1 (centres undefined)	-2.1%	1.9%	0.794µM*	1.1%	23.2%	29.9%
O=C1c2ccccc2C(=O)c2c(O)c(O)cc(O)c21	8.1%	-13.5%	7.94µM*!	-0.3%	0.9%	-9.2%

Screens (PubChem BioAssay)
